Measured values as given in PubChem BioAssay (Tox21).
Results filed as inconclusive are left out. A call without a number means that no potency is given here. Active and inactive are the calls of the source. Unless noted, the call rests on the fitted dose curve; in most records, active means well fitted curve in the direction sought with a large enough effect in the repeat runs; inconclusive means weak or mixed curves; inactive means no such curve, though single readings can be large; an effect the other way counts as inactive or inconclusive. Positions of bridges follow the written chain, without caps; N, C: chain ends. Non-standard residues stand in square brackets, D forms with d. Residues, ends and D or L forms follow the SMILES beside them. *: point of attachment. Dab(CH2SO3H) = N[C@@H](CCNCS(=O)(=O)O)C(=O)O; X3 = CC[C@@H](C)CCCCC(=O)*; Dab = NCC[C@H](N)C(=O)O

target: Androgen receptor (Homo sapiens) (UniProt P10275); test: qHTS assay to identify small molecule agonists of the androgen receptor (AR) signaling pathway (AID 743036; active means well fitted activation curve with a large enough effect in the signal ratio in the repeat runs, with a control signal flat, not every such curve was filed as active; the % refers to the signal ratio); conditions: HEK293 AR-UAS-bla GripTite, beta-lactamase FRET ratio, 16 h; series mostly up to 62.4 µM
Sequence (P10275 whole entry, looked up): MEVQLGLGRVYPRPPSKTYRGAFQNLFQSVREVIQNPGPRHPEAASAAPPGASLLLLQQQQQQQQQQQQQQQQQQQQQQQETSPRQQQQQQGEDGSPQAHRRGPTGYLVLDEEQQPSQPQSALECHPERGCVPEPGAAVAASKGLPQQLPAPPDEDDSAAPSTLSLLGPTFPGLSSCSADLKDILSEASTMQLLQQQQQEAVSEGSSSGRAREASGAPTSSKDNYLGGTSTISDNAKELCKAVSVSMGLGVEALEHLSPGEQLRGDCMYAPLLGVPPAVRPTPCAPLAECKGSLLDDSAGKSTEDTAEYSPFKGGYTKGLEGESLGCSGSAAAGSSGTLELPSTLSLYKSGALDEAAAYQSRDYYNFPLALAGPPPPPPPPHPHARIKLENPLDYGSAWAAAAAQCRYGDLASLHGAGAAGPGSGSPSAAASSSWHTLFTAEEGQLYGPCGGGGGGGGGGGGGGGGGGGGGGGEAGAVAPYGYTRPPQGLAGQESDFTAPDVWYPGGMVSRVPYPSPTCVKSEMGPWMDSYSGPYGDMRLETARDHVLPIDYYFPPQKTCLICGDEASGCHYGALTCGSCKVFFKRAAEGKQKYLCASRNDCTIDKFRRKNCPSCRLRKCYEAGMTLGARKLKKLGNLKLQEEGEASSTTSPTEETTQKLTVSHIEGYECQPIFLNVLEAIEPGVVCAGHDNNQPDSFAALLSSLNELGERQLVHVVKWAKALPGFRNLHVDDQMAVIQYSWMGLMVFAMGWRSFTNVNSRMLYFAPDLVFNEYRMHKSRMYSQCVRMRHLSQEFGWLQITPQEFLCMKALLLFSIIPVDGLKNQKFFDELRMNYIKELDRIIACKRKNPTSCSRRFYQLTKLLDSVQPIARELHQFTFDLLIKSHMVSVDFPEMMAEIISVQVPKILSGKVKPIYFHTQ
Method in brief: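 Quantitative HTS of the Tox21 10K library in HEK293 cells bearing a stably integrated UAS-controlled beta-lactamase reporter. Compound exposure lasted 16 h at 37C. Reporter activity was detected by FRET substrate fluorescence after 2 h at room temperature.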

Compound	Potency
NC[C@@H]1CC[C@@H](N)[C@@H](O[C@H]2[C@H](O)[C@@H](O[C@H]3O[C@H](CO)[C@@H](O)[C@H](N)[C@H]3O)[C@H](N)C[C@@H]2N)O1	inactive
CC12CCC(C1)C(C)(C)C2=O (stereo unspecified)	inactive
CC[C@H](C)C(=O)O[C@H]1CCC=C2C=C[C@H](C)[C@H](CC[C@@H]3C[C@@H](O)CC(=O)O3)[C@H]21	inactive
CN(C)CCc1c[nH]c2ccc(Cn3cncn3)cc12	inactive
O=C1C2CC3CC1CC(O)(C3)C2	inactive
CC[C@@H](C)CCCCC(=O)N[C@@H](CCNCS(=O)(=O)O)C(=O)N[C@H](C(=O)N[C@@H](CCNCS(=O)(=O)O)C(=O)N[C@H]1CCNC(=O)[C@H]([C@@H](C)O)NC(=O)[C@H](CCNCS(=O)(=O)O)NC(=O)[C@H](CCNCS(=O)(=O)O)NC(=O)[C@H](CC(C)C)NC(=O)[C@@H](CC(C)C)NC(=O)[C@H](CCNCS(=O)(=O)O)NC1=O)[C@@H](C)O (X3-[Dab(CH2SO3H)]T[Dab(CH2SO3H)][Dab][Dab(CH2SO3H)][dL]L[Dab(CH2SO3H)][Dab(CH2SO3H)]T; lactam 4-C)	inactive

target: Androgen receptor (Homo sapiens) (UniProt P10275); test: qHTS assay to identify small molecule agonists of the androgen receptor (AR) signaling pathway using the MDA cell line (AID 743040; further: nearly all actives have a fitted effect of over 20% in size; further: potency means the concentration at half of the fitted maximal effect); conditions: MDA-kb2 AR-luc cells, MMTV luciferase, 16 h; series mostly up to 70.3 µM
Method in brief: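 After a 5 h incubation at 37C and 0% CO2, MDA-kb2 reporter cells were dosed with compounds in DMSO and kept 16 h under the same conditions. Luciferase activity was then read as luminescence with ONE-Glo.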

Compound	Potency
COc1cccc2c1[C@@H]1CN(CCCCn3c(=O)[nH]c4c(sc5ncc(-c6ccccc6)nc54)c3=O)C[C@@H]1CO2	inactive
O=P(O)(O)OP(=O)(O)OP(=O)(O)O	inactive
NC[C@@H]1CC[C@@H](N)[C@@H](O[C@H]2[C@H](O)[C@@H](O[C@H]3O[C@H](CO)[C@@H](O)[C@H](N)[C@H]3O)[C@H](N)C[C@@H]2N)O1	29.8 µM (active)
CN1CC[C@H](c2c(O)cc(O)c3c(=O)cc(-c4ccccc4Cl)oc23)[C@H](O)C1	inactive
CC12CCC(C1)C(C)(C)C2=O (stereo unspecified)	inactive
C[C@]12O[C@H](C[C@]1(O)CO)n1c3ccccc3c3c4c(c5c6ccccc6n2c5c31)CNC4=O	inactive
CC(C)c1ncc([N+](=O)[O-])n1C	inactive
CC[C@H](C)C(=O)O[C@H]1CCC=C2C=C[C@H](C)[C@H](CC[C@@H]3C[C@@H](O)CC(=O)O3)[C@H]21	inactive
CN(C)CCc1c[nH]c2ccc(Cn3cncn3)cc12	inactive
C/C=C/C1=C(C(=O)O)N2C(=O)[C@@H](NC(=O)[C@H](N)c3ccc(O)cc3)[C@H]2SC1	inactive
O=C1C2CC3CC1CC(O)(C3)C2	inactive
COC(=O)C[C@](O)(CCCC(C)(C)O)C(=O)O[C@@H]1C(OC)=CC23CCCN2CCc2cc4c(cc2[C@H]13)OCO4 (stereo partly specified)	inactive
CC[C@@H](C)CCCCC(=O)N[C@@H](CCNCS(=O)(=O)O)C(=O)N[C@H](C(=O)N[C@@H](CCNCS(=O)(=O)O)C(=O)N[C@H]1CCNC(=O)[C@H]([C@@H](C)O)NC(=O)[C@H](CCNCS(=O)(=O)O)NC(=O)[C@H](CCNCS(=O)(=O)O)NC(=O)[C@H](CC(C)C)NC(=O)[C@@H](CC(C)C)NC(=O)[C@H](CCNCS(=O)(=O)O)NC1=O)[C@@H](C)O (X3-[Dab(CH2SO3H)]T[Dab(CH2SO3H)][Dab][Dab(CH2SO3H)][dL]L[Dab(CH2SO3H)][Dab(CH2SO3H)]T; lactam 4-C)	inactive

system: not listed separately; test: qHTS assay to identify small molecule antagonists of the androgen receptor (AR) signaling pathway using the MDA cell line - cell viability counter screen (AID 743041; further: nearly all actives have a fitted effect of over 45% in size; further: potency means the concentration at half of the fitted maximal effect); conditions: MDA-kb2 viability, CellTiter-Fluor, 16 h, cells co-treated with R1881 androgen agonist; series mostly up to 70.3 µM
Method in brief: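 R1881-driven MDA-kb2 AR-luc cells, 3,000/well, were dosed with library compounds for 16 h; cell health came from CellTiter-Fluor fluorescence in the reporter wells.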

Compound	Potency
O=P(O)(O)OP(=O)(O)OP(=O)(O)O	inactive
NC[C@@H]1CC[C@@H](N)[C@@H](O[C@H]2[C@H](O)[C@@H](O[C@H]3O[C@H](CO)[C@@H](O)[C@H](N)[C@H]3O)[C@H](N)C[C@@H]2N)O1	inactive
CC(=O)OCC(=O)[C@@]1(O)CC[C@H]2[C@@H]3CCC4=CC(=O)CC[C@]4(C)C3=CC[C@@]21C	inactive
CN1CC[C@H](c2c(O)cc(O)c3c(=O)cc(-c4ccccc4Cl)oc23)[C@H](O)C1	inactive
COc1c(Br)cc(Br)c(C)c1Br	inactive
CC12CCC(C[N+](C)(CCC[N+](C)(C)C)C1)C2(C)C (stereo unspecified)	inactive
O=C1c2c(O)cccc2[C@H]([C@@H]2O[C@H](CO)[C@@H](O)[C@H](O)[C@H]2O)c2cc(CO)cc(O)c21	inactive
NCC(O)CC(=O)O (stereo unspecified)	inactive
CCOc1ccc(S(=O)(=O)O)c2cccnc12	inactive
CC12CCC(C1)C(C)(C)C2=O (stereo unspecified)	inactive
CN1C(=O)C[C@@H](C(=O)N[C@@H](Cc2cnc[nH]2)C(=O)N2CCC[C@H]2C(N)=O)NC1=O	inactive
NC[C@H]1O[C@H](O[C@H]2[C@H](O)[C@@H](O[C@H]3O[C@H](CO)[C@@H](O)[C@H](N)[C@H]3O)[C@H](N)C[C@@H]2N)[C@H](N)C[C@@H]1O	inactive
NCC[C@H](O)C(=O)N[C@@H]1C[C@H](N)[C@@H](O[C@H]2O[C@H](CN)CC[C@H]2N)[C@H](O)[C@H]1O[C@H]1O[C@H](CO)[C@@H](O)[C@H](N)[C@H]1O	inactive
CC1(C)S[C@@H]2[C@H](NC(=O)[C@@H](NC(=O)N3CCNC3=O)c3ccccc3)C(=O)N2[C@H]1C(=O)O	inactive
C=CC[N@@+]12CC[C@@]34c5ccccc5N5/C=C6/[C@H]7C[C@H]8[C@@]9(CC[N@@+]8(CC=C)C/C7=C/CO)c7ccccc7N(/C=C(/[C@@H](C[C@@H]31)/C(=C\CO)C2)[C@H]54)[C@@H]69	inactive
CC(C)Cc1ccc([C@H](C)C(=O)O)cc1	inactive

Compound	Potency
COc1cc2c(cc1OC)[C@@H](Cc1cc(OC)c(OC)c(OC)c1)[N+](C)(CCCOC(=O)CC/C=C/CCC(=O)OCCC[N+]1(C)CCc3cc(OC)c(OC)cc3[C@H]1Cc1cc(OC)c(OC)c(OC)c1)CC2 (stereo partly specified)	inactive
FC(F)(F)C(F)(F)C(F)(F)C(F)(F)C(F)(F)F	inactive
COc1ccc(/C=N/NC(=O)c2ccncc2)c(C(=O)O)c1OC	inactive
C[C@]12O[C@H](C[C@]1(O)CO)n1c3ccccc3c3c4c(c5c6ccccc6n2c5c31)CNC4=O	11.9 µM (active)
CC[N+](CC)(CC)CCC(O)(c1ccccc1)C1CCCCC1 (stereo unspecified)	inactive
CC(C)c1ncc([N+](=O)[O-])n1C	inactive
CC[C@H](C)C(=O)O[C@H]1CCC=C2C=C[C@H](C)[C@H](CC[C@@H]3C[C@@H](O)CC(=O)O3)[C@H]21	inactive
CCN(CC)CCNC(=O)c1ccc(NS(C)(=O)=O)cc1	inactive
CN(C)CCc1c[nH]c2ccc(Cn3cncn3)cc12	inactive
C=C1C(=C/C=C2\CCC[C@]3(C)[C@@H]([C@H](C)CCCC(C)C)CC[C@@H]23)C[C@@H](O)C[C@@H]1O	inactive
C/C=C/C1=C(C(=O)O)N2C(=O)[C@@H](NC(=O)[C@H](N)c3ccc(O)cc3)[C@H]2SC1	inactive
O=C1C2CC3CC1CC(O)(C3)C2	inactive
COC(=O)C[C@](O)(CCCC(C)(C)O)C(=O)O[C@@H]1C(OC)=CC23CCCN2CCc2cc4c(cc2[C@H]13)OCO4 (stereo partly specified)	0.0531 µM (active)
CC[C@@H](C)CCCCC(=O)N[C@@H](CCNCS(=O)(=O)O)C(=O)N[C@H](C(=O)N[C@@H](CCNCS(=O)(=O)O)C(=O)N[C@H]1CCNC(=O)[C@H]([C@@H](C)O)NC(=O)[C@H](CCNCS(=O)(=O)O)NC(=O)[C@H](CCNCS(=O)(=O)O)NC(=O)[C@H](CC(C)C)NC(=O)[C@@H](CC(C)C)NC(=O)[C@H](CCNCS(=O)(=O)O)NC1=O)[C@@H](C)O (X3-[Dab(CH2SO3H)]T[Dab(CH2SO3H)][Dab][Dab(CH2SO3H)][dL]L[Dab(CH2SO3H)][Dab(CH2SO3H)]T; lactam 4-C)	inactive
CCC(NC(C)C)C(O)c1ccc(O)c(O)c1 (stereo unspecified)	inactive
O=C1CCC(c2ccc(-n3ccnc3)cc2)=NN1	inactive
